“And” between values parts separate entries of the source, which are not always exact repeats. Identical values can stand only once. The source made the active and inactive calls. Rule as the data show it: active = inhibition above about 80%; inactive = the rest.

By inhibition is commonly meant the relative decrease from the control value, in per cent.

One experiment can be described thus: growth inhibition, MDA-MB-436, cell-based, BGB or cisplatin combos, synergistic combos for chromothripsis tumors (AID 1671458).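 Also: cells exposed for 96 hours; 0% = vehicle DMSO and 100% = killing by high DMSO.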 Particulars: MDA-MB-436 breast carcinoma growth inhibition, drug combinations; measured here: cisplatin combination; at 5 µM; stronger effect = higher value.
As to `CCCCCCNC(=O)n1cc(F)c(=O)[nH]c1=O`, the inhibition is 33.3% and 25.8%.
Consider `CCn1cc(C(=O)O)c(=O)c2cc(F)c(N3CCN(C)CC3)cc21`, for which the inhibition is -9.37% and -6.1%.
The same measure, in the same setting: the same measure for `Cn1cnc([N+](=O)[O-])c1Sc1ncnc2nc[nH]c12`: 26.8% and 35.6%.
Same read-out and setting: in the case of `O=c1[nH]cc(F)c(=O)[nH]1` it was 36.2%.

A further experiment is described as follows: UWB1.289_BRCA1 ovarian cancer growth, cell-based, BGB or cisplatin combinations (AID 1671459). Particulars: UWB1.289 BRCA1 ovarian carcinoma, drug combinations, BGB combination, concentration series, at 5 µM, stronger effect = higher value.
`CCCCCCNC(=O)n1cc(F)c(=O)[nH]c1=O`: the inhibition was 34.1% and 35.2%.
On the same count and under the same terms, in the case of `CCn1cc(C(=O)O)c(=O)c2cc(F)c(N3CCN(C)CC3)cc21` it was -6.71% and 0.813%; in that of `Cn1cnc([N+](=O)[O-])c1Sc1ncnc2nc[nH]c12`, 90.9% and 88.9%; in that of `O=c1[nH]cc(F)c(=O)[nH]1`, 2.42%.

The same experiment, now with this note: UWB1.289 BRCA1 ovarian carcinoma, drug combinations, at 0.5 µM, stronger effect = higher value.
Take `CCCCCCNC(=O)n1cc(F)c(=O)[nH]c1=O`: the inhibition is 11% (inactive) and 22.4% (inactive).
Regarding `CCn1cc(C(=O)O)c(=O)c2cc(F)c(N3CCN(C)CC3)cc21`, the inhibition was -17.9% (inactive) and 5.05% (inactive).
As to `Cn1cnc([N+](=O)[O-])c1Sc1ncnc2nc[nH]c12`, the inhibition was 37.4% (inactive) and 50.2% (inactive).
`O=c1[nH]cc(F)c(=O)[nH]1`: the inhibition is -7.71% (inactive).

The same experiment, now with this note: UWB1.289 BRCA1 ovarian carcinoma, drug combinations, cisplatin combination, concentration series, at 5 µM, stronger effect = higher value.
As for `CCCCCCNC(=O)n1cc(F)c(=O)[nH]c1=O`, the inhibition is 14.4% and 26.3%.
On the same count and under the same terms, in the case of `CCn1cc(C(=O)O)c(=O)c2cc(F)c(N3CCN(C)CC3)cc21` it was -12.6% and 1.69%; in that of `Cn1cnc([N+](=O)[O-])c1Sc1ncnc2nc[nH]c12`, 96.5% and 101%; in that of `O=c1[nH]cc(F)c(=O)[nH]1`, 17%.

Another experiment is described as follows: drug combination toxicity in non-malignant astrocytes – cell-based, BGB or cisplatin IC20 combos, cytotoxicity control for chromothriptic childhood tumor combination screen (AID 1671460).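 Also: cells exposed to compounds for 96 hours before viability readout; 0% = vehicle and 100% = killing control.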 Particulars: Human astrocytes, viability inhibition, drug combinations; at 0.5 µM; stronger effect = higher value.
Regarding `CCCCCCNC(=O)n1cc(F)c(=O)[nH]c1=O`, the inhibition was 7.08% (inactive) and 16.2% (inactive).
On the same count and under the same terms, the same measure for `CCn1cc(C(=O)O)c(=O)c2cc(F)c(N3CCN(C)CC3)cc21`: -3.63% (inactive) and -0.44% (inactive).
Consider `Cn1cnc([N+](=O)[O-])c1Sc1ncnc2nc[nH]c12`, for which the inhibition was -1.25% (inactive) and 13.6% (inactive).
For the molecule `O=c1[nH]cc(F)c(=O)[nH]1`, the inhibition is -3.88% (inactive).

Still in this experiment, the particulars now being: Human astrocytes, viability inhibition, drug combinations; measured here: combo with BGB IC20; at 0.5 µM; stronger effect = higher value.
Regarding `CCCCCCNC(=O)n1cc(F)c(=O)[nH]c1=O`, the inhibition is -8.62% and 3.35%.
Same read-out and setting: in the case of `CCn1cc(C(=O)O)c(=O)c2cc(F)c(N3CCN(C)CC3)cc21` it was 1.4% and 4.59%.
`Cn1cnc([N+](=O)[O-])c1Sc1ncnc2nc[nH]c12`: the inhibition was 5.14% and 24.1%.
Still for that read-out and setting: in the case of `O=c1[nH]cc(F)c(=O)[nH]1` it was 2.98%.

Still in this experiment, the particulars now being: Human astrocytes, viability inhibition, drug combinations; measured here: combo with cisplatin IC20; at 0.5 µM; stronger effect = higher value.
For `CCCCCCNC(=O)n1cc(F)c(=O)[nH]c1=O`, the inhibition was 18.1% and 20.7%.
Consider `CCn1cc(C(=O)O)c(=O)c2cc(F)c(N3CCN(C)CC3)cc21`, for which the inhibition was -18.3% and 1.72%.
Still for that read-out and setting: in the case of `Cn1cnc([N+](=O)[O-])c1Sc1ncnc2nc[nH]c12` it was -7.22% and 6.12%.
Take `O=c1[nH]cc(F)c(=O)[nH]1`: the inhibition is -4.03%.

(Values after PubChem BioAssay.)
